These are literature values, as cited in PubChem BioAssay AID977610.

Hit rate of the full screen: of about 3,600 compounds, about 3,600 (100%) were called active. The limit is not given here; nearly all actives have Ki up to about 18000 µM. So high a share suggests a set chosen from earlier hits. Some of the results follow.

A short description of the data set: PubChem AID 977610. The settings on record: PDB protein-ligand complexes, literature Ki.
[1] abbreviates: protein: type II dehydroquinase dehydratase from Mycobacterium tuberculosis, PDB entry 4kiw unless noted.

Take `O=C(O)c1cc(NCc2cccc([N+](=O)[O-])c2)cc(C(=O)O)c1`: the Ki under setting [1] was 7.5 µM (active). `O=C(O)c1cc(OCc2cccc([N+](=O)[O-])c2)cc(C(=O)O)c1`: the Ki under setting [1] was 140 µM [protein: type II dehydroquinase dehydratase from Mycobacterium tuberculosis, PDB entry 4kiu] (active). Take `O=C(O)c1cc(O)c(O)c(Oc2cccc([N+](=O)[O-])c2)c1`: the Ki under setting [1] was 50 µM [protein: type II dehydroquinase dehydratase from Mycobacterium tuberculosis, PDB entry 4kij] (active).

As to `CCC(CC)O[C@@H]1CC(C(=O)O)C[C@H](N)[C@H]1NC(C)=O` (some centres undefined), the inhibition constant Ki under setting [1] is 0.017 µM [protein: neuraminidase, PDB entry 4gzt] (active). Consider `CCC(CC)O[C@@H]1C=C(C(=O)O)C[C@H](N)[C@H]1NC(C)=O`, for which the Ki (protein: Neuraminidase from the B/Lyon/CHU/15.216/2011 virus, PDB entry 4cpy) was 0.491 µM (active) and the inhibition constant Ki (protein: Neuraminidase, PDB entry 4gzp) was 0.0143 µM (active). As for `O[C@@H]1[C@@H](O)[C@H](O)[C@]2(O)CC[C@H]1N2`, the Ki under setting [1] was 4600 µM [protein: Beta-glucosidase 1, PDB entry 4iie] (active). Consider `O=C(O)CCCC(=O)O`, for which the Ki under setting [1] was 30000 µM [protein: Delta-1-pyrroline-5-carboxylate dehydrogenase, mitochondrial, PDB entry 4lh3] (active). `O=C(O)C(O)(C(F)(F)F)C(F)(F)F`: the inhibition constant (Ki) under setting [1] was 27 µM [protein: Mandelate racemase, PDB entry 4fp1] (active). As to `O=C(CO)[C@@H](O)[C@H](O)CF`, the inhibition constant (Ki) under setting [1] was 25 µM [protein: XYLULOSE KINASE, PDB entry 4bc5] (active).

As for `CC(C)CN(C[C@@H](O)[C@H](Cc1ccccc1)NC(=O)O[C@H]1CO[C@H]2OCC(F)(F)[C@H]21)S(=O)(=O)c1ccc(N)cc1`, under setting [1], the inhibitory constant (Ki) was 5.8e-06 µM [protein: HIV-1 Protease, PDB entry 4u8w] (active). In the case of `C[C@](COC(=O)Cc1ccccc1)([C@@H](Nc1c(C=O)cc2ccccn12)C(=O)O)S(=O)O`, the inhibition constant (Ki) under setting [1] is 0.042 µM [protein: Beta-lactamase SHV-1, PDB entry 4gd6] (active). For the molecule `OC(c1ccc(Cl)s1)(c1ccc(Cl)s1)[C@H]1CN2CCC1CC2`, the Ki under setting [1] is 0.36 µM [protein: Choline kinase alpha, PDB entry 4da5] (active). As to `CC(=O)N[C@H](Cc1ccccc1)P(O)O`, the inhibition constant Ki under setting [1] was 10 µM [protein: Serine protease splA, PDB entry 3ufa] (active). Regarding `CN(C)C[C@@H](c1ccc(O)cc1)C1(O)CCCCC1`, the Ki under setting [1] is 235 µM [protein: Transporter(delta13 mutant), PDB entry 4mm7] (active). In the case of `O=C(O)C[C@@]12O[C@H]3C=CCN[C@H]3[C@@H]1C(=O)N[C@H]2C(=O)O`, the Ki under setting [1] is 210 µM [protein: Glutamate receptor 2, PDB entry 4isu] (active). Consider `Nc1cccc(F)c1C(=O)O`, for which the Ki under setting [1] is 34 µM [protein: Mycobacterium tuberculosis anthranilate phosphoribosyl transferase, PDB entry 4owo] (active).

Consider `Nc1c(F)cccc1C(=O)O`, for which the Ki under setting [1] was 1090 µM [protein: Mycobacterium tuberculosis anthranilate phosphoribosyl transferase, PDB entry 4owm] (active).

In the case of `Cc1ncc(CO[P+](O)(O)O)c(CN=Nc2nc3ccccc3s2)c1O`, the inhibition constant (Ki) under setting [1] was 10.4 µM [protein: Mycobaterium tuberculosis transaminase BioA, PDB entry 4mqp] (active). As for `O[C@H]1[C@H](O)[C@@H](O)CN2CC[C@H](O)[C@H]12`, the Ki under setting [1] is 6.6 µM [protein: Beta-glucosidase 1, PDB entry 4iif] (active). As for `Nc1cc(F)ccc1C(=O)O`, under setting [1], the inhibition constant (Ki) is 380 µM [protein: Mycobacterium tuberculosis anthranilate phosphoribosyl transferase, PDB entry 4n8q] (active).

In the case of `Nc1ccc(F)cc1C(=O)O`, the inhibitory constant (Ki) under setting [1] is 60 µM [protein: Mycobacterium tuberculosis anthranilate phosphoribosyl transferase, PDB entry 4own] (active). As to `Nc1nc(-c2ccc(Cc3ccccc3)cc2)cs1`, the Ki under setting [1] is 2 µM [protein: Human Leukotriene A4 Hydrolase, PDB entry 4l2l] (active). Consider `CCCCSC[C@H]1CN(Cc2c[nH]c3c(N)ncnc23)C[C@@H]1O`, for which, under setting [1], the Ki is 1.5e-06 µM [protein: 5'-methylthioadenosine/S-adenosylhomocysteine nucleosidase, PDB entry 4f3c] (active).

For orientation: Ki means the dissociation constant of the complex between target and ligand, obtained from inhibition or displacement.
